Out of some 340,000 compounds screened, about 6,200 (1.8%) were called active. Another 10% or so got no clear call; they are omitted. The list comes from a sample in which actives are over-represented; it also holds similar structures and randomly drawn compounds. Where a call stands in place of a potency, no number is given. Values without a mark were called inactive. Calls come from the whole dose curve; as a rule, active = well fitted activation curve with a large enough effect; inconclusive = small, poorly fitted or top-dose-only effect; inactive = no such curve, though single readings can be large or run the other way.
Assay: A quantitative high throughput screen for small molecules that induce DNA re-replication in SW480 colon adenocarcinoma cells. Note: nearly all actives have a fitted effect of over 55% in size.
Details: Hoechst DNA content imaging, 48 h; series mostly up to 46.1 µM
Summary of the method: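 DNA re-replication was detected as more nuclei of elevated Hoechst intensity after 48 hr exposure to compound (23 nL pinned per well of 250 cells).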
Potency is the fitted concentration of half-maximal effect.

Compound	Potency	re-replication activation
Nc1cccc2c1C(=O)N(Cc1nnc(-c3ccccc3Br)o1)C2=O	16.4 µM (active)	
Cc1ccc(S(=O)(=O)NCC(=O)NNC(=O)c2ccc(Br)cc2)cc1C	inactive	
CC1(C)CC(=O)C=C(Nc2ccccc2)C1	inactive	
CC(C)C(=O)N1CCN(c2nc(-c3ccccc3)c3c(c2C#N)CC(C)(C)OC3)CC1	inactive	
C[C@H](O)[C@@H]1C(=O)N2CCc3ccc(N4CCOCC4)cc3[C@@H]2C[C@@H]1N(C)C(=O)C(C)(C)C		0.113% [at 9.22 µM]
O=C(O)c1cccc(N2C(=O)Nc3ccccc3N2O)c1	inactive	
O=C(NC1=CC(=O)c2ccccc2C1=O)c1ccccc1	5.8 µM (active)	
Cc1ccc(-n2c(O)c(C=Nc3ccc(S(=O)(=O)Nc4ncccn4)cc3)c3ccccc3c2=O)cc1C	inactive	
C/C(=N\Nc1ccccc1)c1cccs1	inactive	
O=C(NCc1ccc2c(c1)OCO2)c1cc([N+](=O)[O-])ccc1N1CCOCC1	7.31 µM (active)	
Cc1ccc(O)c(-c2cc(C(=O)Nc3c(C)n(C)n(-c4ccccc4)c3=O)[nH]n2)c1	0.058 µM (active)	
Cc1cc(C(=O)N/N=C/c2ccccn2)c2ccccc2n1	inactive	
COC(=O)c1ccc(C)c(NC(=O)Cn2c(C)csc2=O)c1	inactive	
Cc1ccc(C(=O)COc2cccc(NC(=O)c3ccco3)c2)cc1	inactive	
NC(=O)c1c(NC(=O)c2ccccc2)sc2c1CCCC2	inactive	
Cc1noc(C)c1NC(=O)Nc1cccc2c1O[C@H](CN(C)C(=O)Nc1ccccc1)[C@@H](C)CN([C@H](C)CO)C2=O	inactive	
CC1C(C)N(C(=O)CCl)c2ccccc2N1C(=O)CCl (configuration not stated)	5.17 µM (active)	
CC1CCCCC1NCC(=O)Nc1ccccc1C(=O)Nc1ccccc1 (configuration not stated)	inactive	
O=C(NCCN1CCOCC1)c1ccc(/C=C2\Sc3ccccc3N(Cc3ccc(F)cc3)C2=O)cc1	inactive	
O=C(COc1ccc(Cl)cc1)NCCC1=CCCCC1	inactive	
O=C(Nc1cccc2cccnc12)c1cccc(Cl)c1	inactive	
CC(C(=O)NC1CCCC1)N(c1ccc(Oc2ccccc2)cc1)S(C)(=O)=O (configuration not stated)	inactive	
O=C(CCN1CCCCC1)N=Nc1c(O)[nH]c2ccccc12	18.4 µM (active)	

Compound	Potency	re-replication activation
CN(C)C(CNC(=O)c1cc2ccccc2o1)c1ccccc1 (configuration not stated)	inactive	
CCC(=O)c1ccc(OCC(=O)Nc2ccc3nc(C)sc3c2)cc1	inactive	
COc1cccc2oc(CCc3ccccc3)cc(=O)c12	inactive	
COc1ccc(C(=O)CSc2nc(C)cc(C)n2)cc1[N+](=O)[O-]	inactive	
c1ccc(-n2nnnc2NC2CCCCCC2)cc1	3.66 µM (active)	
COc1ccc(C(CNC(=O)c2cc(S(=O)(=O)Nc3cccc(C)c3)ccc2C)N2CCCC2)cc1 (configuration not stated)	inactive	
N#Cc1c(N)n(CCOC(=O)c2ccc(Cl)cc2)c2nc3ccccc3nc12	20.6 µM (active)	
CNC(=O)COC(=O)c1cc(-c2ccc(OC)cc2)nc2ccccc12	inactive	
O=C(OCCOc1ccccc1F)c1cc(S(=O)(=O)N2CCOCC2)ccc1F	inactive	
CCOC(=O)CCC(NC(=O)c1ccc(CNc2nc3cc(C(F)(F)F)ccc3nc2C(=O)OCC)cc1)C(=O)OCC (configuration not stated)	inactive	
CN(C)/C=C/C(=O)c1cnc2sccn2c1=O	inactive	
CCOC(=O)c1sc(NC(=O)CSc2ncccn2)c(C#N)c1C	7.31 µM (active)	
O=C(CSc1nc2ccccc2c(=O)n1Cc1ccc(F)cc1)NCC1CCCO1 (configuration not stated)	inactive	
COc1ccccc1CCNC(=O)C(=O)NCCC1CCCCN1S(=O)(=O)c1cccs1 (configuration not stated)	inactive	
CC(C(=O)N1CCc2ccccc21)N(C)CC(=O)Nc1ccc(F)cc1 (configuration not stated)	inactive	
Cc1ccc(C(=O)NCC(=O)NC2CC2)cc1	inactive	
COC1=NC2=NCCN2C(OC)=N1	inactive	
O=C(O)c1ccc(S(=O)(=O)c2ccccc2)s1	inactive	
CC(NC(=O)C(=O)N/N=C/c1ccc(Cl)cc1)c1ccccc1 (configuration not stated)	inactive	
COc1cc(OC)c(/C=N/NC(=O)c2ccc([N+](=O)[O-])cc2)cc1Br	inactive	
O=C(CNC(=O)c1ccccc1F)OCC(=O)c1c[nH]c2ccccc12	inactive	
Cc1ccc2c(c1)C1C[N+](C)(CC(=O)c3ccccc3)CCC1N2C(=O)c1ccccc1Cl (configuration not stated)	inactive	
CCc1nnc(NC(=O)c2sc3nc(C)cc(COC)c3c2N)s1	inactive	

Compound	Potency	re-replication activation
Cc1cc(N2CCN(c3ccccc3)CC2)nc(N2CCOCC2)n1	inactive	
C=CCN(CC=C)S(=O)(=O)c1ccc(C(=O)Nc2sc3c(c2C(N)=O)CCCCC3)cc1	9.2 µM (active)	
CCCSc1ccc([C@H]2N[C@@](Cc3ccccc3)(C(=O)OC)[C@H]3C(=O)N(C)C(=O)[C@@H]23)cc1	inactive	
Cc1cccn2c(=O)c3cc(C(=O)N4COCC4(C)C)n(C)c3nc12	inactive	
COc1ccc(-c2cc(C(F)(F)F)nc(S(C)(=O)=O)n2)cc1OC	4.11 µM (active)	
Cc1ccc(S(=O)(=O)c2cc3c(=O)n4cccc(C)c4nc3n(CCc3ccccc3)c2=N)cc1C	inactive	
CCC(CO)Oc1cc(NCc2ccccc2)c2ncn(C3CCCC3)c2c1 (configuration not stated)	inactive	
Oc1ccccc1N1CCN(c2ncnc3sc(-c4ccccc4)cc23)CC1	inactive	
COCCCN1C(=O)C(=O)/C(=C(/O)c2ccc3c(c2)CC(C)O3)C1c1cccnc1 (configuration not stated)	inactive	
Cc1ccc(S(=O)(=O)N(CC(=O)Nc2cccc([N+](=O)[O-])c2)Cc2ccc(Cl)cc2)cc1	8.2 µM (active)	
CCN1CCN(C(c2cccnc2)c2cc(Cl)c3cccnc3c2O)CC1 (configuration not stated)	20.6 µM (active)	
COc1ccccc1NC1=NC(c2ccc(Cl)cc2)N=C(N)N1 (configuration not stated)	20.6 µM (active)	
Cc1cc(OCCCC(=O)Nc2cc(S(=O)(=O)N3CCOCC3)ccc2N2CCOCC2)ccc1Cl	inactive	
S=C(Nc1ccccc1)Nc1ccc2ccccc2c1	inactive	
O=C(c1cc(=O)c2ccccc2o1)N1CCN(c2ccccc2)CC1	inactive	
Cc1cn([C@H]2CC(F)[C@@H](CO)O2)c(=O)[nH]c1=O (some centres not stated)	inactive	
Cn1c(CC(=O)NNC(=O)c2ccccc2F)nc2ccccc21	inactive	
O=C(CCl)Nc1ccc(Sc2ccc(NC(=O)CCl)cc2)cc1	4.61 µM (active)	
CCOC(=O)C(CO)NC(=O)C1(NC(C)=O)CCCC1 (configuration not stated)	inactive	
CCCCNC1(C#N)CCN(Cc2ccccc2)CC1	inactive	
Cc1c(C(=O)Nc2ccccn2)oc2ccc(Br)cc12	inactive	
